# From PubChem BioAssay (EPA / NIEHS)
# Several values for one entry are separate records, joined by “and”; a condition that tells them apart may be missing. Equal values may be shown once. More than one record can exist for a structure, and the calls need not agree. Activity calls are given as the source filed them. How the source made its calls: active means hit-call score of the fitted dose curve at least 0.9, where 1 is the maximum; inactive means score below 0.9.
# Experiments:
# Conditions in all cases: mRNA level, 48 h; actives raise or lower the signal
# [1] = read-out: Nuclear factor NF-kappa-B p105 subunit (Homo sapiens) (UniProt P19838); assay: LTEA_HepaRG_NFKB1: Life Technologies and Expression Analysis (LTEA) Assay for Nuclear Factor Kappa B Subunit 1 (NFKB1) using HepaRG (AID 2283521);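 on outcome: TaqMan qRT-PCR transcript normalised to ACTB GAPDH and POLR2A housekeeping genes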
# Method in brief: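 HepaRG, 48 h exposure; 8-pt half-log series from 100 uM in 0.5% DMSO; duplicates. Readout: NFKB1 mRNA by qRT-PCR (Fluidigm arrays), housekeeping-normalized. Gain/loss fit vs DMSO baseline.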
# [2] = read-out: Protein phosphatase 2A (PPP2R4), PTPA (gene 5524); assay: LTEA_HepaRG_PPP2R4: Life Technologies and Expression Analysis (LTEA) Assay for Protein phosphatase 2A (PPP2R4) using HepaRG (AID 2283522)
# Method in brief: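 Gene-expression endpoint in HepaRG hepatic cells: 48 h treatment across eight half-log concentrations up to 100 uM in 0.5% DMSO. PPP2R4 mRNA by qRT-PCR, normalized to three endogenous control genes.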
# [3] = read-out: Phosphatase and tensin (PTEN), PTEN (gene 5728); assay: LTEA_HepaRG_PTEN: Life Technologies and Expression Analysis (LTEA) Assay for Phosphatase and tensin (PTEN) using HepaRG (AID 2283523)
# Method in brief: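 Read-out is PTEN transcript level by multiplexed TaqMan qRT-PCR after 48 h chemical treatment of human HepaRG cultures in serum-free induction medium. Concentrations spanned 100 uM downward in half-log steps, 0.5% DMSO throughout; activity fitted in both directions against vehicle.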
# [4] = read-out: Pyruvate Dehydrogenase Kinase 4 (PDK4), PDK4 (gene 5166); assay: LTEA_HepaRG_PDK4: Life Technologies and Expression Analysis (LTEA) Assay for Pyruvate Dehydrogenase Kinase 4 (PDK4) using HepaRG (AID 2283525)
# Method in brief: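 In this multiplexed human HepaRG expression assay, cells are treated 48 h with test chemicals across an eight-point range starting at 100 uM. PDK4 mRNA changes, normalized to ACTB/GAPDH/POLR2A, are fitted in both directions relative to vehicle.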
# [5] = read-out: NAD(P)H dehydrogenase [quinone] 1 (NQO1), NQO1 (gene 1728); assay: LTEA_HepaRG_NQO1: Life Technologies and Expression Analysis (LTEA) Assay for NAD(P)H dehydrogenase [quinone] 1 (NQO1) using HepaRG (AID 2283526)
# Method in brief: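 Human HepaRG hepatic cells received chemicals for 48 h in serum-free induction medium with 0.5% DMSO, up to 100 uM. Expression was assessed by TaqMan qRT-PCR against housekeeping controls and fitted bidirectionally against DMSO.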
# [6] = read-out: Nuclear factor erythroid 2-related factor 2 (Homo sapiens) (UniProt Q16236); assay: LTEA_HepaRG_NFE2L2: Life Technologies and Expression Analysis (LTEA) Assay for Nuclear factor erythroid 2-related factor 2 (NFE2L2) Transcription Factor using HepaRG (AID 2283527);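 on outcome: TaqMan qRT-PCR transcript level normalised to ACTB GAPDH and POLR2A housekeeping genes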
# Method in brief: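 Transcript level of NFE2L2 is the read-out, measured by microfluidic TaqMan qRT-PCR and normalized to three housekeeping genes. Human HepaRG cultures received test chemical for 48 h at up to 100 uM in half-log steps. Gain or loss of signal is fitted relative to 0.5% DMSO.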
# [7] = read-out: succinate dehydrogenase complex iron sulfur subunit B (SDHB), SDHB (gene 6390); assay: LTEA_HepaRG_SDHB: Life Technologies and Expression Analysis (LTEA) Assay for succinate dehydrogenase complex iron sulfur subunit B (SDHB) using HepaRG (AID 2283528)
# Method in brief: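 Readout is SDHB transcript level by qRT-PCR, normalised to three housekeeping genes and fitted bidirectionally against 0.5% DMSO vehicle. Human HepaRG cells were treated for 48 h at up to 100 uM.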
# [8] = read-out: Signal transducer and activator of transcription 3 (Homo sapiens) (UniProt P40763); assay: LTEA_HepaRG_STAT3: Life Technologies and Expression Analysis (LTEA) Assay for Signal transducer and activator of transcription (STAT3) using HepaRG (AID 2283529)
# Method in brief: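 Read-out is STAT3 mRNA level by qRT-PCR, normalized to three housekeeping genes, in human HepaRG liver cells treated for 48 h. Concentrations ran from 100 uM downward in half-log steps; curves were fitted for gain or loss relative to 0.5% DMSO.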
# [9] = read-out: solute carrier (SLCO1B1), SLCO1B1 (gene 10599); assay: LTEA_HepaRG_SLCO1B1: Life Technologies and Expression Analysis (LTEA) Assay for solute carrier (SLCO1B1) using HepaRG (AID 2283530)
# Method in brief: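 Differentiated human HepaRG cells, plated 48 h, switched to serum-free induction medium and exposed in duplicate for 48 h to 8 half-log concentrations (top 100 uM) in 0.5% DMSO. SLCO1B1 mRNA by TaqMan qRT-PCR, normalized to ACTB/GAPDH/POLR2A.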
# [10] = read-out: sulfotransferase 2A1 (SULT2A1), SULT2A1 (gene 6822); assay: LTEA_HepaRG_SULT2A1: Life Technologies and Expression Analysis (LTEA) Assay for sulfotransferase 2A1 (SULT2A1) using HepaRG (AID 2283531)
# Method in brief: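 Differentiated human HepaRG cells in serum-free induction medium were exposed for 48 h to eight half-log concentrations (top 100 uM, 0.5% DMSO). SULT2A1 mRNA was measured by qRT-PCR, normalized to ACTB, GAPDH and POLR2A, and fitted bidirectionally against DMSO.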
# [11] = read-out: Transforming Growth Factor (TGFA), TGFA (gene 7039); assay: LTEA_HepaRG_TGFA: Life Technologies and Expression Analysis (LTEA) Assay for Transforming Growth Factor (TGFA) using HepaRG (AID 2283532)
# Method in brief: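 HepaRG (human liver line), 48 h exposure, 8 conc. half-log down from 100 uM, 0.5% DMSO vehicle, duplicates; serum-free induction medium. TGFA mRNA by TaqMan qRT-PCR, ACTB/GAPDH/POLR2A normalization; gain/loss fit vs DMSO.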
# [12] = read-out: Transforming Growth Factor (TGFB1), TGFB1 (gene 7040); assay: LTEA_HepaRG_TGFB1: Life Technologies and Expression Analysis (LTEA) Assay for Transforming Growth Factor (TGFB1) Transporter using HepaRG (AID 2283533)
# Method in brief: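 Differentiated human HepaRG cells in serum-free induction medium were exposed in duplicate for 48 h to eight concentrations (top 100 uM, half-log steps, 0.5% DMSO). TGFB1 mRNA was quantified by qRT-PCR, normalized to ACTB, GAPDH, POLR2A, and fitted bidirectionally against DMSO.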
# TIMP1, TIMP1 (gene 7076) = assay: LTEA_HepaRG_TIMP1: Life Technologies and Expression Analysis (LTEA) Assay for TIMP1 using HepaRG (AID 2283534);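 on outcome: TaqMan qRT-PCR signal normalized to ACTB GAPDH and POLR2A housekeeping genes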
# Method in brief: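 Differentiated human HepaRG cells in serum-free induction medium were exposed 48 h to chemicals (8 half-log concentrations, top 100 uM, 0.5% DMSO). TIMP1 mRNA was quantified by TaqMan qRT-PCR, normalized to ACTB/GAPDH/POLR2A; bidirectional fit versus DMSO.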
# [13] = read-out: Tumor necrosis factor receptor 1 (TNFRSF1A), TNFRSF1A (gene 7132); assay: LTEA_HepaRG_TNFRSF1A: Life Technologies and Expression Analysis (LTEA) Assay for Tumor necrosis factor receptor 1 (TNFRSF1A) using HepaRG (AID 2283535)
# Method in brief: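 Differentiated human HepaRG cells were exposed in duplicate for 48 h in serum-free induction medium to eight concentrations (top 100 uM, half-log steps, 0.5% DMSO). TNFRSF1A mRNA was quantified by qRT-PCR, normalized to ACTB, GAPDH and POLR2A, then fitted bidirectionally against DMSO.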
# [14] = read-out: Thyroid Hormone Responsive (THRSP), THRSP (gene 7069); assay: LTEA_HepaRG_THRSP: Life Technologies and Expression Analysis (LTEA) Assay for Thyroid Hormone Responsive (THRSP) using HepaRG (AID 2283536)
# Method in brief: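 mRNA induction or loss relative to 0.5% DMSO vehicle was fitted bidirectionally across an eight-point curve whose highest exposure was 100 uM. Human HepaRG liver cells received chemicals in duplicate over 48 h before RNA extraction.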
# [15] = read-out: Cellular tumor antigen p53 (Homo sapiens) (UniProt P04637); assay: LTEA_HepaRG_TP53: Life Technologies and Expression Analysis (LTEA) Assay for Tumor Protein P53 (TP53) using HepaRG (AID 2283537)
# Method in brief: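 Read-out is TP53 transcript level by microfluidic qRT-PCR, normalised to three housekeeping genes and fitted bidirectionally against DMSO. Human HepaRG cells received compounds for 48 h, highest concentration 100 uM.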
# [16] = read-out: UDP glucuronosyltransferase (UGT1A1), UGT1A1 (gene 54658); assay: LTEA_HepaRG_UGT1A1: Life Technologies and Expression Analysis (LTEA) Assay for UDP glucuronosyltransferase (UGT1A1) using HepaRG (AID 2283538)
# Method in brief: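 Human liver HepaRG cultures receive test chemical for 48 h, up to 100 uM in 0.5% DMSO, with phenobarbital induction controls. UGT1A1 mRNA is measured by qRT-PCR and normalized to ACTB, GAPDH and POLR2A.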
# [17] = read-out: UDP glucuronosyltransferase (UGT1A6), UGT1A6 (gene 54578); assay: LTEA_HepaRG_UGT1A6: Life Technologies and Expression Analysis (LTEA) Assay for UDP glucuronosyltransferase (UGT1A6) using HepaRG (AID 2283539)
# Method in brief: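 Human HepaRG cells were dosed for 48 h in serum-free induction medium with 0.5% DMSO vehicle, eight-point half-log series from 100 uM, in duplicate. UGT1A6 mRNA was measured by qRT-PCR, normalized to ACTB, GAPDH, POLR2A, and fitted bidirectionally against DMSO.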
# [18] = read-out: X-box binding protein 1 (XBP1), XBP1 (gene 7494); assay: LTEA_HepaRG_XBP1: Life Technologies and Expression Analysis (LTEA) Assay for X-box binding protein 1 (XBP1) using HepaRG (AID 2283540)
# Method in brief: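 Differentiated human HepaRG cells in serum-free induction medium were exposed in duplicate for 48 h to eight half-log concentrations up to 100 uM in 0.5% DMSO. XBP1 mRNA was quantified by qRT-PCR, normalised to ACTB, GAPDH and POLR2A, with bidirectional fitting against DMSO.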
# [19] = read-out: solute carrier (SLC22A1), SLC22A1 (gene 6580); assay: LTEA_HepaRG_SLC22A1: Life Technologies and Expression Analysis (LTEA) Assay for solute carrier (SLC22A1) using HepaRG (AID 2283524)
# Method in brief: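 HepaRG (human liver line), 48 h dosing in serum-free induction medium; 8 conc., half-log down from 100 uM, 0.5% DMSO vehicle, duplicates. Endpoint: SLC22A1 mRNA, qRT-PCR, housekeeping-normalized; gain/loss fit vs DMSO.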
# Sequence of Signal transducer and activator of transcription 3 (Homo sapiens) (P40763 whole entry, looked up): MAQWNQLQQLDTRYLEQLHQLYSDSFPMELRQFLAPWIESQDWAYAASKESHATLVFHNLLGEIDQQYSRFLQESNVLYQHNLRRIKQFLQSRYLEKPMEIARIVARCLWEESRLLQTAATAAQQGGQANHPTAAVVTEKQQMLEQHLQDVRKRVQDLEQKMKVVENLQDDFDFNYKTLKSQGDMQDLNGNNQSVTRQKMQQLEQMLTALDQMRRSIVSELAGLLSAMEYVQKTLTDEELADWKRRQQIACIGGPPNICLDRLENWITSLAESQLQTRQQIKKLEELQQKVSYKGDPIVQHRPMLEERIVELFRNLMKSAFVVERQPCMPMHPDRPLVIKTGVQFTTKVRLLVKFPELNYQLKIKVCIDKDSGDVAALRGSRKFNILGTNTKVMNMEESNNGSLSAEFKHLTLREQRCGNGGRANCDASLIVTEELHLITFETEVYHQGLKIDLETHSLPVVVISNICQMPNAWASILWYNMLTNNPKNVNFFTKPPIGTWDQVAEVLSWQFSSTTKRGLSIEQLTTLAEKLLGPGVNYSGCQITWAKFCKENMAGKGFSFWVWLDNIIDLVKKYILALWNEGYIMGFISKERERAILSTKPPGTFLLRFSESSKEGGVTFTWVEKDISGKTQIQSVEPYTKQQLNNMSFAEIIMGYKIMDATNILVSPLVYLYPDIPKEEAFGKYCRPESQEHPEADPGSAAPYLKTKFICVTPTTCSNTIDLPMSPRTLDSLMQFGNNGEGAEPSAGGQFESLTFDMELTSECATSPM
# Sequence of Nuclear factor erythroid 2-related factor 2 (Homo sapiens) (Q16236 whole entry, looked up): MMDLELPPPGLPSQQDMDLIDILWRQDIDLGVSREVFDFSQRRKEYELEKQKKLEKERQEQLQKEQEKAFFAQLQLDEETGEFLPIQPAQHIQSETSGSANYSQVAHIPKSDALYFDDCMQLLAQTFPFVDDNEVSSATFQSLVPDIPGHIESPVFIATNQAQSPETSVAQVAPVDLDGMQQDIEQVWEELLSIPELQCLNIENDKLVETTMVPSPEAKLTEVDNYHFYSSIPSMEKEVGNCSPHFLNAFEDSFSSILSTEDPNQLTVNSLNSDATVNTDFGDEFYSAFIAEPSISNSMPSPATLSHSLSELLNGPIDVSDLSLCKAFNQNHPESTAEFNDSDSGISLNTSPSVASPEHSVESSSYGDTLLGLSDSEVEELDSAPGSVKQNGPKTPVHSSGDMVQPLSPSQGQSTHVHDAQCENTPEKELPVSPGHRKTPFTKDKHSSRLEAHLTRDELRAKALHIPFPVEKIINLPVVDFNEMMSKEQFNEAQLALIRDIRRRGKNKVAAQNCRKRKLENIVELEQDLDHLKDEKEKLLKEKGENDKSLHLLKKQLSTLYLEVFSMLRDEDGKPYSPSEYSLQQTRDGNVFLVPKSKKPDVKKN
# Sequence of Nuclear factor NF-kappa-B p105 subunit (Homo sapiens) (P19838 whole entry, looked up): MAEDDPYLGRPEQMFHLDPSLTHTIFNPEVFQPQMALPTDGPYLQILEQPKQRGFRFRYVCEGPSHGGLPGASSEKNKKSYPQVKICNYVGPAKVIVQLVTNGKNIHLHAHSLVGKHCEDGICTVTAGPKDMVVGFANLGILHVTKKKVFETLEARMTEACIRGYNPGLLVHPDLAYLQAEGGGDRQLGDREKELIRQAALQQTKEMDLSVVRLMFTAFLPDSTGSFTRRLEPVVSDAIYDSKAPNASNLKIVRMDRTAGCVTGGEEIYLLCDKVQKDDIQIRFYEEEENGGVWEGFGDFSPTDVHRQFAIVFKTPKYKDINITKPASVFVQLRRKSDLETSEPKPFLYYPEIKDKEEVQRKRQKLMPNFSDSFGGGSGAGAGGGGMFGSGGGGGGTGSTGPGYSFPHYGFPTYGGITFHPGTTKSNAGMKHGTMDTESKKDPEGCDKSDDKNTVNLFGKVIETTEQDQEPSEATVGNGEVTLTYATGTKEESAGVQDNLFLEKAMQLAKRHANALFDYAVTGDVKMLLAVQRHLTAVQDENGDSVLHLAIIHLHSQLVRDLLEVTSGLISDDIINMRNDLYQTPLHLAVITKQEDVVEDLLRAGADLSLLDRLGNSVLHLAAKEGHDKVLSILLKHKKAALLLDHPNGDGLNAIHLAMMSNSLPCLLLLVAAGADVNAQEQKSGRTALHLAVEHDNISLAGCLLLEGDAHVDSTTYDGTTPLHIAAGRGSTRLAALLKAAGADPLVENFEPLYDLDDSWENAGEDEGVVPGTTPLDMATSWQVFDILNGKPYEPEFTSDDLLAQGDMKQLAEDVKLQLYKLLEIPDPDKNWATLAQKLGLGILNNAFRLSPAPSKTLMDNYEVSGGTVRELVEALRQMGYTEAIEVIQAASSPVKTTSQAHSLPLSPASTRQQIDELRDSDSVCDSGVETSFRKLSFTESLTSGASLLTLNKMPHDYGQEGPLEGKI
# Sequence of Cellular tumor antigen p53 (Homo sapiens) (P04637 whole entry, looked up): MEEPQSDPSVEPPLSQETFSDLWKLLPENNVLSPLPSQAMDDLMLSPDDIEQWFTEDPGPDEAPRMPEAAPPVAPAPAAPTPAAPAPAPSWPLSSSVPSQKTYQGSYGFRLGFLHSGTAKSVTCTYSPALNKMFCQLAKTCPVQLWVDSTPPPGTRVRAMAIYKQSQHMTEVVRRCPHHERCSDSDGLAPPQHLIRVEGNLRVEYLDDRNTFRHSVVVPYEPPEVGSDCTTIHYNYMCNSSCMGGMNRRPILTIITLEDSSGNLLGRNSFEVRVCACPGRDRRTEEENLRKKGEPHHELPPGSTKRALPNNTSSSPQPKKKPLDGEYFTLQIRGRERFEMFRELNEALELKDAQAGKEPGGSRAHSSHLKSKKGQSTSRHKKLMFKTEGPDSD
smiles,measurement,setting,value
C#C[C@]1(O)CC[C@H]2[C@@H]3CCc4cc(O)ccc4[C@H]3CC[C@@]21C,outcome,[1],inactive
same,outcome,[2],inactive
same,outcome,[3],inactive
same,outcome,[4],inactive
same,outcome,[5],inactive
same,outcome,[6],inactive
same,outcome,[7],inactive
same,outcome,[8],inactive
same,outcome,[9],inactive
same,outcome,[10],inactive
same,outcome,[11],inactive
same,outcome,[12],inactive
same,outcome,"TIMP1, TIMP1 (gene 7076)",inactive
same,outcome,[13],inactive
same,outcome,[14],inactive
same,outcome,[15],inactive
same,outcome,[16],inactive
same,outcome,[17],inactive
same,outcome,[18],inactive
CC/C(=C(\c1ccccc1)c1ccc(OCCN(C)C)cc1)c1ccccc1,AC50,[1],81.9 µM (active)
same,outcome,[1],inactive
same,outcome,[2],inactive
same,AC50,[3],93.3 µM (active)
same,outcome,[3],inactive
same,AC50,[19],42.3 µM (active) and 15.8 µM (active)
same,AC50,[4],69.2 µM (active)
same,outcome,[4],inactive
same,AC50,[5],79.9 µM (active)
same,outcome,[5],inactive
same,AC50,[6],77.1 µM (active)
same,outcome,[6],inactive
same,AC50,[7],81.1 µM (active)
same,outcome,[7],inactive
same,AC50,[8],60.3 µM (active) and 95.8 µM (active)
same,AC50,[9],45.8 µM (active)
same,outcome,[9],inactive
same,AC50,[10],74.6 µM (active)
same,outcome,[10],inactive
same,AC50,[11],94.2 µM (active)
same,outcome,[11],inactive
same,AC50,[12],73.5 µM (active)
same,outcome,[12],inactive
same,AC50,"TIMP1, TIMP1 (gene 7076)",83.7 µM (active)
same,outcome,"TIMP1, TIMP1 (gene 7076)",inactive
same,AC50,[13],66.3 µM (active)
same,outcome,[13],inactive
same,outcome,[14],inactive
same,AC50,[15],45.8 µM (active) and 40 µM (active)
same,AC50,[16],32.1 µM (active)
same,outcome,[16],inactive
same,AC50,[17],45.8 µM (active)
same,outcome,[17],inactive
same,AC50,[18],45.8 µM (active) and 96.2 µM (active)
C=C(C)C(N)=O,outcome,[1],inactive
same,outcome,[2],inactive
same,outcome,[3],inactive
same,outcome,[19],inactive
same,outcome,[4],inactive
same,outcome,[5],inactive
same,outcome,[6],inactive
same,outcome,[7],inactive
same,outcome,[8],inactive
same,outcome,[9],inactive
same,outcome,[10],inactive
same,outcome,[11],inactive
same,outcome,[12],inactive
same,outcome,"TIMP1, TIMP1 (gene 7076)",inactive
same,outcome,[13],inactive
same,outcome,[14],inactive
same,outcome,[15],inactive
same,outcome,[16],inactive
same,outcome,[17],inactive
same,outcome,[18],inactive
